Test results reported in PubChem BioAssay (NCI).
Compounds without any hit were thinned out: in the full panel of roughly 79,000, 15% have a hit. Values without a mark were called inactive. Activity calls are given as the source filed them. No stated cut-off is given here; in the data, active means growth inhibition above about 70%; inactive means the rest.

Columns and labels:
[1] = NCI Yeast Anticancer Drug Screen. Data for the rad50 strain (AID 155);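 further: 0% = growth of vehicle-only cultures of the same strain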; conditions: S. cerevisiae rad50 strain growth inhibition, hits give high values
Procedure, shortened: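 Growth of the mutant yeast was measured after compound exposure and referenced to vehicle-treated cultures.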

[2] = NCI Yeast Anticancer Drug Screen. Data for the mec2-1 strain (AID 157); conditions: S. cerevisiae mec2-1 strain, hits give high values
Procedure, shortened: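 Test agents were screened against the mec2-1 yeast strain, with defined DNA repair or cell cycle alteration. Growth was scored as inhibition against vehicle-only controls.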

[3] = NCI Yeast Anticancer Drug Screen. Data for the sgs1 mgt1 strain (AID 161);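 further: 0% = growth of cultures given vehicle only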; conditions: S. cerevisiae sgs1 mgt1 strain, hits give high values
Procedure, shortened: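 Inhibition of yeast growth, normalised to vehicle-treated controls, is reported for a strain bearing genetic alterations in DNA damage repair.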

[4] = NCI Yeast Anticancer Drug Screen. Data for the cln2 rad14 strain (AID 165);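 further: 0% = growth equal to vehicle treated cultures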; conditions: S. cerevisiae cln2 rad14 strain, hits give high values
Procedure, shortened: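 Growth of compound-exposed yeast (cln2 rad14 genotype) measured and expressed as inhibition relative to vehicle.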

[5] = NCI Yeast Anticancer Drug Screen. Data for the bub3 strain (AID 167); conditions: S. cerevisiae bub3 mutant strain, hits give high values
Procedure, shortened: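 Whole-cell yeast assay. The mutant strain was incubated with compounds, and growth inhibition was determined by comparison with vehicle-treated cells.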

[6] = NCI Yeast Anticancer Drug Screen. Data for the mlh1 rad18 strain (AID 175); conditions: S. cerevisiae mlh1 rad18 strain growth inhibition, hits give high values
Procedure, shortened: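 In this whole-cell yeast screen, a strain with altered DNA damage repair is challenged with compound, and its growth is measured against matched vehicle-treated controls.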

[7] = at 5.0 µM (retest, dose inferred, filed as 0.5)
[8] = at 50.0 µM (retest, dose inferred, filed as 5.0)

| Structure (SMILES) | growth inhibition [1, 7] | growth inhibition [1, 8] | growth inhibition ([1]; at 50.0 µM) | growth inhibition [2, 7] | growth inhibition [2, 8] | growth inhibition ([2]; at 50.0 µM) | growth inhibition [3, 7] | growth inhibition [3, 8] | growth inhibition ([3]; at 50.0 µM) | growth inhibition [4, 7] | growth inhibition [4, 8] | growth inhibition ([4]; at 50.0 µM) | growth inhibition [5, 7] | growth inhibition [5, 8] | growth inhibition ([5]; at 50.0 µM) | growth inhibition [6, 7] | growth inhibition [6, 8] | growth inhibition ([6]; at 50.0 µM) |
| --- | --- | --- | --- | --- | --- | --- | --- | --- | --- | --- | --- | --- | --- | --- | --- | --- | --- | --- |
| O=C1CSC(=S)N1c1cccc(Cl)c1 | 20% | 28% | 40.5% | 15% | 23% | 86% (active) | 13% | 94% (active) | 79.6% (active) | 9% | 73% (active) | 19.4% | 8% | 92% (active) | 70.2% (active) | 24% | 48% | 91.7% (active) |
| O=C(c1ccc(Cl)cc1)C1OC12C(=O)Nc1c(Cl)cc(Cl)cc12 (stereo not given) | 1% | 99% (active) | 99.2% (active) | 3% | 99% (active) | 99.2% (active) | 22% | 99% (active) | 99.2% (active) | 5% | 99% (active) | 99.1% (active) | -1% | 99% (active) | 99.2% (active) | 4% | 99% (active) | 98.5% (active) |
| Oc1ccc(CNC2CCCCC2)cc1 | -4% | 4% | 70.8% (active) | -13% | -20% | 31.2% | -5% | 10% | 79.8% (active) | -2% | -11% | 50.5% | -14% | -20% | 37.4% | 1% | -25% | 46.9% |
| COc1ccc(C(=O)Nc2ccc(Cl)cc2)cc1 | -21% | -17% | 3.75% | -26% | -12% | 1.85% | 0% | 0% | 5.85% | -7% | 5% | 44.2% | -14% | -6% | -8.95% | -8% | -11% | -23.3% |
| CCCCCCCCCCOC(=O)Nc1ccc(C)c(NC(=O)OCCCCCCCCCC)c1 | 0% | 1% | 27.4% | 1% | -3% | 13.4% | 3% | -13% | 16.8% | 2% | -13% | 23.1% | 0% | -1% | 55.2% | -1% | -3% | 24.6% |
| CC(=O)/C(=C\c1ccco1)C(=O)Nc1ccccc1 | 2% | 23% | 73.1% (active) | 0% | 21% | 48.2% | 13% | 26% | 80.2% (active) | 6% | 23% | 92.4% (active) | -4% | 58% | 91.2% (active) | 6% | 37% | 94.7% (active) |
| Cc1ccc2ccc(C(Nc3ccccc3)c3ccncc3)c(O)c2n1 (stereo not given) | -6% | 92% (active) | 90.8% (active) | -2% | 95% (active) | 82.8% (active) | 4% | 87% (active) | 43.5% | -6% | 81% (active) | 49.3% | -7% | 92% (active) | 81.1% (active) | -5% | 92% (active) | 89% (active) |
| O=P(N=P(c1ccccc1)(c1ccccc1)c1ccccc1)(c1ccccc1)c1ccccc1 | 70% (active) | 96% (active) | 88% (active) | 60% | 99% (active) | 91.6% (active) | 49% | 99% (active) | 79% (active) | 40% | 98% (active) | 92.5% (active) | 62% | 99% (active) | 87.2% (active) | 71% (active) | 98% (active) | 88.7% (active) |
| CCOc1cc(C(c2ccc(N(C)C)cc2)c2ccc(N(C)C)cc2)ccc1O | -1% | 26% | 36.2% | -1% | 52% | 44.8% | 0% | 54% | 74.2% (active) | 2% | 52% | 84.1% (active) | 8% | 79% (active) | 79.4% (active) | 0% | 42% | 59.5% |
| CCCCCCCCCCSC(=NCC)NCC | 2% | 99% (active) | 66.9% | 4% | 99% (active) | 49.9% | 51% | 99% (active) | 46.7% | -6% | 99% (active) | 77.3% (active) | 27% | 99% (active) | 59% | 0% | 99% (active) | 99.5% (active) |
